Bioassay records (PubChem)
Compounds with a hit are over-represented: about 18% of the library has one in this group of screens.
PLK1 PBD block = blocks phosphopeptide binding to human PLK1 polo-box domain. Plk1 PBD binding of FITC phosphopeptide, fluorescence polarization. Potency, µM, inactives show max response, negative = inhibition, actives largely listed as inhibitors. hit rate 2.8% among 360,000. AID 720504; further: series mostly up to about 57 µM; nearly all actives have a fitted effect of over 65% in size
GCN5L2 inh = blocks human GCN5L2 histone acetyltransferase. hit rate 0.21% among 390,000. Q92830. GCN5L2 HAT assay, ThioGlo1 CoA-SH fluorescence. Potency, µM (highest dose often 58.9 µM), for the others: top-dose activity change, negative = inhibition, actives largely listed as inhibitors
Target sequence (Q92830 whole entry, looked up): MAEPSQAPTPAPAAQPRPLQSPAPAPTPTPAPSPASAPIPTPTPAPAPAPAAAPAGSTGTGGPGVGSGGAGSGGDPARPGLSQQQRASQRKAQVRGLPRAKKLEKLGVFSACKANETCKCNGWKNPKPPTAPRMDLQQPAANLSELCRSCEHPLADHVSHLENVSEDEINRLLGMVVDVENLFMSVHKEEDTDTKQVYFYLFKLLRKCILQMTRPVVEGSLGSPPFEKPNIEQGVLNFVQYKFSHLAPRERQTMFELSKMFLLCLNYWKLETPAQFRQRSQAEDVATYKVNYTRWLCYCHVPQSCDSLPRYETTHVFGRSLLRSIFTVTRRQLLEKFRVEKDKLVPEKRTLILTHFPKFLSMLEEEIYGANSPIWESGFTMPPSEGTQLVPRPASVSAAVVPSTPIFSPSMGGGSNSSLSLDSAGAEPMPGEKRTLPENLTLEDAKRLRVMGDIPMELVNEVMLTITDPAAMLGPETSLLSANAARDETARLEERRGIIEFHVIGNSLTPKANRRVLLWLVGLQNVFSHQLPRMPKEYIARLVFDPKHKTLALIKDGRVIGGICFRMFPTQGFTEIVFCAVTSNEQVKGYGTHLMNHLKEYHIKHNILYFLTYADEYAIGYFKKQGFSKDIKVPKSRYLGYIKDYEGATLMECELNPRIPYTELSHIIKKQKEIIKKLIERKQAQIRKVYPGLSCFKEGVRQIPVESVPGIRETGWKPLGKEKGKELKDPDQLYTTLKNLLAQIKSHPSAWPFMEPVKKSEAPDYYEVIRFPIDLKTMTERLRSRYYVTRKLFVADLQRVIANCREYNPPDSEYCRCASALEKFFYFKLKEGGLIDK
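Enzyme at 20nM final was mixed with library compounds for 15 min at room temperature. Peptide H3(1-25) at 75uM, acetyl-CoA at 70uM and ThioGlo1 at 50uM were then added. Plates were read immediately and after 20 min (Ex340nm/Em540nm).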
DT40 TDP1 no CPT = qHTS for Inhibitors of human tyrosyl-DNA phosphodiesterase 1 (TDP1): qHTS in cells in absence of CPT | hit rate 15% among 420,000 | Potency, µM (doses to about 46.2 µM), without a hit: at the highest dose activity change, negative = growth inhibition, usual class: inhibitors | DT40 Tdp1-/- hTDP1 cells, no CPT, ATP luminescence, 48 h; further: nearly all actives have a fitted effect of over 55% in size
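No-CPT arm: Tdp1-/-;hTDP1 DT40 cells (400/well) plus compounds, incubated ≥48 hr at 37 °C. Readout CellTiter-Glo luminescence.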
TDP1 cell CPT = growth inhibition of DT40 Tdp1-/-;hTDP1 cells with camptothecin (screen for TDP1 inhibitors) | chicken DT40 Tdp1-/-;hTDP1 cells + 20 nM CPT, ATP luminescence, 48 h | Potency, µM (top dose mostly 46.2 µM), for inactives: top-dose activity change, negative = growth inhibition, actives largely listed as inhibitors | hit rate 12% among 420,000; further: nearly all actives have a fitted effect of over 55% in size
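Cell growth measured by CellTiter-Glo luminescence after a minimum 48 h, 37 C compound exposure with 20 nM CPT in Tdp1-knockout DT40 cells stably expressing hTDP1, seeded 400/well; qHTS titration format.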
VDR inhibitor = blocks the human vitamin D receptor | Potency, µM, inactives show max response, negative = inhibition, most hits filed as inhibitors | hit rate 0.93% among 400,000 | P11473 | VDR-SRC2-3 peptide fluorescence polarization, 2 h | AID 504847
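Fluorescence polarization assay of small-molecule disruption of VDR binding to coregulator peptide SRC2-3. Compounds and controls pin-transferred, then read after 2 h incubation at ambient room temperature.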
TDP1 block = inhibitors of human tyrosyl-DNA phosphodiesterase TDP1. Q9NUW8. recombinant TDP1, AlphaScreen DNA substrate cleavage. Potency, µM (doses to about 130 µM), for the others: at the highest dose activity change, negative = inhibition, usual class: inhibitors. hit rate 0.28% among 350,000; further: nearly all actives have a fitted effect of over 40% in size
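AlphaScreen read-out: signal falls as enzyme removes the 3' tyrosine-FITC from a 5'-biotinylated DNA oligo (15 nM, 5 min, RT). Enzyme was E. coli-made recombinant Tdp1 at 1 nM, exposed to compound for 15 min beforehand; beads 10 ug/ml, 10 min.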
* hit, by the source's call; [ ] = remark or other dose. The call rests on the fitted dose curve; in most records, active means well fitted curve in the direction sought with a large enough effect; inconclusive means small, poorly fitted or top-dose-only effect, or another doubt; inactive means no such curve, though single readings can be large; an effect the other way counts as inactive or inconclusive. On the % scale 0 is the no-effect control and ±100 the full control effect; potency means the concentration at half of the fitted maximal effect.

What do the screens show for `O=S(=O)(Nc1nnc(C(F)(F)F)s1)c1ccc(Cl)cc1`?
PLK1 PBD block: -18%; GCN5L2 inh: 0%; DT40 TDP1 no CPT: 7%; TDP1 cell CPT: -4%; VDR inhibitor: -30%

What do the screens show for `COc1ccc2nc(N/C(N)=N/C(=S)Nc3cccc(C)c3)nc(C)c2c1`?
PLK1 PBD block: -8%; GCN5L2 inh: 1%; DT40 TDP1 no CPT: 26µM*; TDP1 cell CPT: inconclusive; VDR inhibitor: -23%; TDP1 block: 5%

What do the screens show for `CCOC(=O)C1=CCN(S(=O)(=O)c2ccccc2F)C1c1ccc(Cl)c(Cl)c1` (stereo unspecified)?
PLK1 PBD block: 5%; DT40 TDP1 no CPT: inconclusive; TDP1 cell CPT: inconclusive

Results for Cc1ccc(-n2ncc3c(=O)[nH]c(SCC(=O)N4CCOCC4)nc32)cc1 ?
PLK1 PBD block: -1%; GCN5L2 inh: -15%; DT40 TDP1 no CPT: -20%; TDP1 cell CPT: -6%; VDR inhibitor: 0%; TDP1 block: 3%

How did Cc1nc(-c2ccc(S(=O)(=O)NCc3ccc(OC(C)C)cc3)cc2)co1 do in these assays?
GCN5L2 inh: -10%; DT40 TDP1 no CPT: 26µM*; TDP1 cell CPT: inconclusive; VDR inhibitor: 7%; TDP1 block: 9%

How did CCc1ccccc1NC(=O)C(C)n1nc(-c2ccc(C)c(C)c2)ccc1=O (stereo unspecified) do in these assays?
GCN5L2 inh: -6%; DT40 TDP1 no CPT: inconclusive; TDP1 cell CPT: 23µM*; VDR inhibitor: 0%

Results for CCOC(=O)CSc1nc(N)cc(=O)[nH]1 ?
PLK1 PBD block: -9%; GCN5L2 inh: -4%; DT40 TDP1 no CPT: inconclusive; TDP1 cell CPT: -9%; VDR inhibitor: 15%; TDP1 block: 3%

Results for CCN(CC)S(=O)(=O)c1ccc(N2CCOCC2)c(NC(=O)c2ccccc2)c1 ?
PLK1 PBD block: -5%; GCN5L2 inh: 0%; DT40 TDP1 no CPT: inconclusive; TDP1 cell CPT: inconclusive; VDR inhibitor: 15%; TDP1 block: 5%

What do the screens show for `C[C@H](c1ccccc1)N1C[C@H](COCc2ccccc2)Oc2cc(N3CCC[C@H]3C(N)=O)ccc2S1(=O)=O`?
PLK1 PBD block: -4%; DT40 TDP1 no CPT: 16µM*; TDP1 cell CPT: inconclusive

How did COC(=O)c1cccc(NC(=S)Nc2ccccc2Cl)c1 do in these assays?
PLK1 PBD block: -14%; GCN5L2 inh: 1%; DT40 TDP1 no CPT: -1%; TDP1 cell CPT: 0%; VDR inhibitor: -5%

Results for CCC(=O)N1c2ccc(S(=O)(=O)N(CCO)Cc3ccccc3)cc2CC1C (stereo unspecified) ?
PLK1 PBD block: -5%; GCN5L2 inh: -10%; DT40 TDP1 no CPT: -20%; TDP1 cell CPT: inconclusive; VDR inhibitor: -10%; TDP1 block: 4%

Results for CC(C)(C)Cc1nnc(NS(=O)(=O)c2ccccc2)s1 ?
PLK1 PBD block: 27µM*; GCN5L2 inh: -7%; DT40 TDP1 no CPT: 0%; TDP1 cell CPT: 4%; VDR inhibitor: -13%; TDP1 block: 1%

Results for COc1ccccc1Nc1nc(-c2sc(NC(=O)CC(C)C)nc2C)cs1 ?
PLK1 PBD block: -19%; GCN5L2 inh: -6%; DT40 TDP1 no CPT: inconclusive; TDP1 cell CPT: inconclusive; VDR inhibitor: inconclusive; TDP1 block: 9%

Results for CC(=O)NC12CC3CC(C1)CC(C(=O)N1CCN(S(=O)(=O)c4ccc(C(C)C)cc4)CC1)(C3)C2 ?
PLK1 PBD block: -6%; GCN5L2 inh: 2%; DT40 TDP1 no CPT: inconclusive; TDP1 cell CPT: inconclusive; VDR inhibitor: -10%; TDP1 block: 0%

What do the screens show for `CCc1ccccc1NC(=O)CNC(=O)CCc1nc2sc3c(c2c(=O)[nH]1)CCCC3`?
PLK1 PBD block: -20%; GCN5L2 inh: -28%; DT40 TDP1 no CPT: 1%; TDP1 cell CPT: -16%; VDR inhibitor: -1%

Results for CCOc1cc(N2CCOCC2)c(OCC)cc1NC(=O)C1CCCC1 ?
PLK1 PBD block: 1%; GCN5L2 inh: -3%; DT40 TDP1 no CPT: 29µM*; TDP1 cell CPT: inconclusive; VDR inhibitor: -7%; TDP1 block: 6%

What do the screens show for `CCCn1c(SC(C(=O)Nc2cc(C)ccc2OC)c2ccccc2)nc2ccccc2c1=O` (stereo unspecified)?
PLK1 PBD block: 1%; GCN5L2 inh: -3%; DT40 TDP1 no CPT: 15µM*; TDP1 cell CPT: 18µM*; VDR inhibitor: -8%; TDP1 block: 8%

What do the screens show for `Cn1c(SCc2ccc(F)cc2)nc2ccc(C(=O)NCc3cccc(Cl)c3)cc21`?
GCN5L2 inh: -13%; DT40 TDP1 no CPT: inconclusive; TDP1 cell CPT: 16µM*; VDR inhibitor: 0%; TDP1 block: -3%

What do the screens show for `CCc1ccc2[nH]c(=O)c(C(c3nnnn3CCOC)N3CCN(c4ccccc4)CC3)cc2c1` (stereo unspecified)?
PLK1 PBD block: -8%; GCN5L2 inh: -3%; DT40 TDP1 no CPT: 18µM*; TDP1 cell CPT: inconclusive; VDR inhibitor: -16%; TDP1 block: 8%

How did COc1cccc(C=Nc2cc(C(C)C)c(O)cc2C)c1O do in these assays?
PLK1 PBD block: -22%; DT40 TDP1 no CPT: 3.3µM*; TDP1 cell CPT: 4.1µM*; VDR inhibitor: 50µM*

How did C/C(=N\NC(=O)CSCc1ccc([N+](=O)[O-])cc1)c1ccccc1O do in these assays?
PLK1 PBD block: -10%; GCN5L2 inh: -3%; DT40 TDP1 no CPT: 3.7µM*; TDP1 cell CPT: 5.2µM*; VDR inhibitor: -28%; TDP1 block: 0%

What do the screens show for `COC(=O)[C@@]12C[C@@H](CC(=O)N3CCN(C(=O)C4CC4)CC3)C(=O)N(Cc3ccco3)C1=CCC(C)(C)C2`?
PLK1 PBD block: 4%; DT40 TDP1 no CPT: inconclusive; TDP1 cell CPT: inconclusive

Results for CC1CCC(C(C)C)C(OC(=O)C[n+]2cc(-c3ccc(Cl)cc3)n3c2CCC3)C1 (stereo unspecified) ?
PLK1 PBD block: -11%; GCN5L2 inh: 0%; DT40 TDP1 no CPT: 2.3µM*; TDP1 cell CPT: 2.9µM*; VDR inhibitor: -2%

How did CCn1c(SCC(=O)Nc2cc(C)ccc2C)nc2c(c1=O)SC(C)C2 (stereo unspecified) do in these assays?
PLK1 PBD block: -16%; GCN5L2 inh: -6%; DT40 TDP1 no CPT: -24%; TDP1 cell CPT: 0%; VDR inhibitor: -7%; TDP1 block: 2%
